In PubChem BioAssay AID488896 (Broad Institute, 2010) one finds inhibition data, which are given here for 90 compounds.

Structures are written as SMILES. In all, about 320,000 compounds went through this assay and about 3,100 (0.97%) were called active. The sample as a whole holds a higher share of actives than the screen did. Values without a mark were called inactive.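 How the source made its calls: active means mean replicate inhibition of at least 70% and a set share of replicates each scoring 70 or more; inconclusive means meets just one of the two criteria; inactive means fails both criteria.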

The experiment deals with Scavenger receptor class B member 1 (Mus musculus) (UniProt Q61009). In words: inhibitors of SR-BI mediated HDL lipid uptake, primary screen, ldlA[mSR-BI] cells, fluorescence, single point (AID 488896).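 Further: 0% = median of neutral control wells and 100% = median of positive control wells.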 The conditions noted are these: ldlA[mSR-BI] CHO cells, DiI-HDL uptake fluorescence, 3 h; at 12.5 µM; stronger effect = higher value.
Sequence of Scavenger receptor class B member 1 (Mus musculus) (Q61009 whole entry, looked up): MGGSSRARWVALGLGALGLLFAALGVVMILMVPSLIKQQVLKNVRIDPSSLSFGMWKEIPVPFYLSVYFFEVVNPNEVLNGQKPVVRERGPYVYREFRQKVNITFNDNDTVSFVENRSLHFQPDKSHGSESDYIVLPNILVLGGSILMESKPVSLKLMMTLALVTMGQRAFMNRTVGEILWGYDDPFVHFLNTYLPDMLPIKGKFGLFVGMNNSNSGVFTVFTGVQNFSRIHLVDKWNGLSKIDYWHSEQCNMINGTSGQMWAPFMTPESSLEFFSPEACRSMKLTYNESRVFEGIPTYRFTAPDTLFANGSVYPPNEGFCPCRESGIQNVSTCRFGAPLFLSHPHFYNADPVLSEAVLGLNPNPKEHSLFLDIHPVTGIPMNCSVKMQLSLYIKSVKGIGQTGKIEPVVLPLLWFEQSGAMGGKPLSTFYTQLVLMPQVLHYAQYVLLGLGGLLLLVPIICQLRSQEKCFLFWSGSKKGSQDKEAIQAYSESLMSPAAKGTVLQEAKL
Regarding `Cc1ccccc1N1CCN(C(=O)c2cccnc2)CC1`, the inhibition is -2.45%.

As to `Brc1ccc(-c2csc(N/N=C/c3ccc4c(c3)OCO4)n2)cc1`, the inhibition is 79.4% (active).

In the case of `CN(C)/N=C/c1cc(Cl)cc([N+](=O)[O-])c1O`, the inhibition is -14.6%.

With `O=C(CCC(=O)N1CCN(S(=O)(=O)c2ccc(Cl)cc2)CC1)NCc1cccc(C(F)(F)F)c1`, the inhibition is -6.5%.

On to `COC(=O)C1=CN(c2ccc(F)c(F)c2)C=C(C(=O)OC)C1c1ccc([N+](=O)[O-])cc1`, for which the inhibition is 71.8% (active).

On to `Brc1ccc(-c2csc(N/N=C/c3cccnc3)n2)cc1`, for which the inhibition is 37.2%.

For the compound `O=C(NN=C1CCC(=NNC(=O)c2cccnc2)CC1)c1cccnc1`, the inhibition was -14%.

With `COc1cc(/C=C/CNC[C@H]2O[C@@H](n3cnc(C(N)=O)n3)[C@H](O)[C@@H]2O)ccc1O`, the inhibition is -8.12%.

`C#CCOCCOCCOCCNc1nc(N2CCN(C(=O)Cn3cc(CCO)nn3)CC2)nc(N2CCN(C(=O)[C@H](CCCCN)n3cc(CCCC)nn3)CC2)n1`: the inhibition is -18.7%.

Regarding `COc1ccc(OC)c(NC(=O)c2cccc(S(=O)(=O)N3CCN(C(C)=O)CC3)c2)c1`, the inhibition was 10.1%.

In the case of `COc1cccc(N(CC(=O)NC2CCCC2)C(=O)CCCC(=O)Nc2ccccn2)c1`, the inhibition is 21.1%.

Consider `COc1cc(NC(=O)c2ccc3c(c2)OCO3)ccc1NC(=O)c1cccs1`, for which the inhibition was 58.8%.

Take `Cc1ccc(S(=O)(=O)n2oc(=O)c(C3CCCCC3)c2N)cc1`: the inhibition is -8.19%.

`CCN(CC(=O)Nc1c(F)cccc1F)C(=O)Cc1cccs1`: the inhibition is 9.34%.

For `NC(=O)C1CCN(C(=O)c2cc(S(=O)(=O)N3CCN(c4ccccc4)CC3)ccc2Cl)CC1`, the inhibition is -3.45%.

For the compound `COc1ccc(/C=C/C(=O)OCC(=O)N2CCN(S(=O)(=O)c3ccc(C)cc3C)CC2)cc1OC`, the inhibition was 71.9% (active).

As for `CCOC(=O)C/C(C)=N\Nc1ccc([N+](=O)[O-])cc1[N+](=O)[O-]`, the inhibition was -9.86%.

With `COc1ccc(/C=C/C2=CC(C)(C)NC(=S)N2)c(OC)c1`, the inhibition was 78.2% (active).

For `O=C(NCCCN1CCOCC1)c1ccc(N2CCCC2)c([N+](=O)[O-])c1`, the inhibition was -14.3%.

For `Cc1ccc(SCc2c(C(=O)N/N=C/c3cccnc3)nnn2-c2nonc2N)cc1`, the inhibition is -5.04%.

Consider `COC(=O)c1nc2n(n1)C(c1ccc([N+](=O)[O-])cc1)C(C(=O)Nc1ccc(Cl)cc1)=C(C)N2` (stereo not given), for which the inhibition is -8.37%.

As to `O=C(Nc1cccc(S(=O)(=O)N2CCCCC2)c1)c1ccc2c(c1)OCO2`, the inhibition was 8.54%.

For the compound `CN(C(=O)c1ccccn1)c1nnc(-c2ccccn2)s1`, the inhibition is -7.4%.

Turning to `Cc1ccc(S(=O)(=O)N2CCN(C(=O)COC(=O)/C=C/c3cccc(Cl)c3)CC2)c(C)c1`, the inhibition was -11.6%.

Take `COc1ccc(OC)c(Cc2cnc3nc(N)nc(N)c3c2C)c1`: the inhibition is 25.9%.

As to `CCCCCCCCNS(=O)(=O)CCNC1CCCCC1`, the inhibition was -5.35%.

On to `O=C(O)C1C2C=CC(O2)C1C(=O)Nc1ccccn1` (stereo not given), for which the inhibition is -12.6%.

Turning to `CC(NC(=O)c1ccccc1)C(=O)OCC(=O)Nc1cccc(S(=O)(=O)N2CCCC2)c1` (stereo not given), the inhibition was -1.56%.

As for `CCOC(=O)N(Cc1ccccc1)C1CC1`, the inhibition was 1.61%.

On to `CCCCN(C)CCC(=O)Nc1ccc(Cl)cc1`, for which the inhibition was -5.92%.

Take `O=C1CC(c2ccccc2)C(=O)N2C(=O)CC(c3ccccc3)C(=O)N12` (stereo not given): the inhibition was -16.5%.

For the compound `CCC(=O)Nc1ccc(S(=O)(=O)NCC2CCCO2)cc1` (stereo not given), the inhibition is 16.2%.

For the compound `CCN1/C(=C/C(=S)Nc2ccccc2)Sc2ccccc21`, the inhibition was 80.2% (active).

For `FC(F)(F)c1ccc(-c2cccc3c2C2CC3CCN2Cc2ccccc2)cc1` (stereo not given), the inhibition is -20.1%.

In the case of `COc1ccc(CCC(=O)Nc2ccc(Cl)c(S(=O)(=O)N3CCOCC3)c2)cc1OC`, the inhibition is 60.3%.

On to `Cc1cc(NC(=O)c2cc3ccccc3o2)no1`, for which the inhibition is -18.7%.

Consider `CCOC(=O)C1(O)CC(C)=NN1C(=O)c1cccc(Br)c1` (stereo not given), for which the inhibition is 5.6%.

As for `O=C(Cc1ccc(Cl)cc1)c1ccccc1`, the inhibition is 1.95%.

Turning to `O=C(Nc1c(Br)cc2c(c1Br)Cc1ccccc1-2)C(F)(F)F`, the inhibition was 23.8%.

Take `CCOc1ccc(NC(=O)c2ccc(NC(=O)COC(=O)c3ccc(NC(=O)CC#N)cc3)cc2)cc1`: the inhibition is 57.5%.

As to `CC[C@]12c3[nH]c4cc(CCC(=O)N(C)C)ccc4c3CCN1C(=O)[C@@H](CC(=O)NCc1ccco1)C[C@@H]2C(=O)N1CCN(C(=O)c2ccco2)CC1`, the inhibition was 2.87%.

Consider `COc1ccc(-c2nc3c(s2)CCc2onc(-c4ccc(Br)cc4)c2-3)cc1`, for which the inhibition is 58.7%.

Turning to `Oc1ccc(-c2nc3ccccc3nc2-c2ccc(O)cc2O)c(O)c1`, the inhibition is 26%.

As for `CCC1(C)COC(c2ccc(OC)c(OC)c2)OC1` (stereo not given), the inhibition was -11.4%.

With `CCCCC(=O)NC(c1ccc(OC)c(OC)c1)c1ccc2cccnc2c1O` (stereo not given), the inhibition was 3.38%.

With `NS(=O)(=O)c1ccc(CCNC(=O)c2ccc(Cl)c(S(=O)(=O)N3CCCCCC3)c2)cc1`, the inhibition is 32.8%.

For `C=CCNC(=O)/C(=C\c1cccc([N+](=O)[O-])c1)NC(=O)c1ccccc1`, the inhibition is -15%.

Consider `COc1ccc(/C=C2/C(=O)N(c3ccccc3)N=C2C)c(OC)c1`, for which the inhibition is 30.7%.

As to `COc1ccc(-c2ccc3c(c2)C2CC3CCN2CCC#N)cc1` (stereo not given), the inhibition is 33.2%.

As to `Cc1ccc(-n2c(SCC(=O)Nc3ncc(Cl)cc3Cl)nc3ccccc32)cc1`, the inhibition was 78.1% (active).

Regarding `NNc1cccc(C=Cc2ccccc2)cc1=O`, the inhibition was 16.6%.

Take `COC(=O)C1CC2=C(CC(C)(C)CC2=O)N(c2ccccc2)C1=O` (stereo not given): the inhibition is -15.5%.

As for `COc1ccc(NC(=S)NCC2CCN(c3ccc(OC)cc3)C2)cc1` (stereo not given), the inhibition is 27.5%.

Consider `O=C(O)c1ccccc1-c1ccccc1C(=O)Nc1nccs1`, for which the inhibition was -17.5%.

With `O=C(CNC(=O)c1cc(S(=O)(=O)N2CCOCC2)ccc1N1CCCC1)Nc1ccc(F)c(F)c1`, the inhibition was 12.1%.

`CC(C=Cc1ccccc1)=NNS(=O)(=O)c1ccc([N+](=O)[O-])cc1`: the inhibition is -6.47%.

In the case of `CCOc1cc(C(=O)N(Cc2ccccc2)c2ccc(C)cc2)ccc1OCC(=O)N1CCOCC1`, the inhibition is 5.71%.

As to `O=C1CC(C(=O)O)NC(=S)N1` (stereo not given), the inhibition is -3.49%.

Consider `COc1ccc2nc(Nc3nc(-c4ccncc4)cs3)sc2c1`, for which the inhibition was 80.2% (active).

Regarding `C/C(=N/NC(=O)c1ccc(NC(=O)c2ccc(F)cc2)cc1)c1ccccc1`, the inhibition is 88.8% (active).

`C=CCCC(=O)Nc1nc(C)c(-c2csc(Nc3ccc(Cl)cc3)n2)s1`: the inhibition was 104% (active).

In the case of `COc1ccc(Nc2nc(-c3cccnc3)nc3ccccc23)cn1`, the inhibition was 31.9%.

Regarding `COc1cc(NC(=O)c2cccs2)ccc1NC(=O)c1ccccc1Cl`, the inhibition was 83.3% (active).

For `CCC(C(=O)OCC(=O)Nc1ccccc1-c1ccccc1)c1ccccc1` (stereo not given), the inhibition is -4.74%.

With `Cn1cc(C2OC(=O)c3ccccc32)c2ccccc21` (stereo not given), the inhibition was 3.47%.

As to `COc1ccc(S(=O)(=O)N2CCC(C(=O)OCC(=O)c3ccccc3)CC2)cc1[N+](=O)[O-]`, the inhibition was -14.3%.

In the case of `COc1ccc2sc(-c3ccc(N(C)C)cc3)c(C#CCO)c2c1`, the inhibition is 99.4% (active).

As for `CCOc1ccc(-c2nnn(CC(=O)N3CCN(c4ccc(OC)cc4)CC3)n2)cc1OCC`, the inhibition is 82% (active).

In the case of `O=c1ccn([C@@H]2O[C@H](CNS(=O)(=O)c3cc4ccccc4s3)[C@@H](O)[C@H]2O)c(=O)[nH]1`, the inhibition is -11%.

Regarding `CC(C)c1cc(N=O)cc(C(C)C)c1O`, the inhibition was -19.1%.

For `CCOC(=O)COc1ccc([N+](=O)[O-])cc1`, the inhibition is -24.5%.

For the compound `COc1cccc(C(=O)Nc2ccc(N3CCN(C(=O)c4ccco4)CC3)cc2)c1`, the inhibition is 36.3%.

`CC1=CC(C)(C)N(C(=O)CSc2nnc(-c3ccccc3)o2)c2ccc(C)cc21`: the inhibition is 73.5% (active).

As for `Cc1csc(NC(=O)Nc2ccccc2[N+](=O)[O-])n1`, the inhibition was 2.45%.

Consider `C[n+]1cccc(C(=O)O)c1`, for which the inhibition was -14.9%.

As to `O=C1/C(=C\c2ccc(O)cc2)CCC1CNc1ccc(Cl)cc1` (stereo not given), the inhibition was 18.3%.

In the case of `O=C(NNc1c2ccccc2nc2ccccc12)c1cc2ccccc2cc1O`, the inhibition was 117% (active).

On to `COCCOC(=O)c1[nH]c2c(c1C)C(=O)CC(c1ccc(OC)cc1)C2` (stereo not given), for which the inhibition was 41.6%.

With `O=C(NN=Cc1ccccc1O)NN=Cc1ccccc1O`, the inhibition is 79.8% (active).

In the case of `CCOC(=O)[C@H]1[C@H]2COc3ccc(Br)cc3[C@@H]2N2C(=O)CN(C)C(=O)[C@@]12C`, the inhibition was -11.5%.

In the case of `O=[N+]([O-])c1ccc(NS(=O)(=O)c2ccccc2)c(Cl)c1`, the inhibition was -84.4%.

Regarding `CC1CCCC(NC(=O)c2cc(S(=O)(=O)N3CCCCC3)ccc2Cl)C1C` (stereo not given), the inhibition was 11.2%.

For the compound `O=c1[nH]c2c(c(=O)n1-c1ccccc1)CCO2`, the inhibition was 2.86%.

Regarding `COc1ccc2c(c1)C(=O)CC(c1ccccc1)O2` (stereo not given), the inhibition was 17.3%.

`COc1ccc(NC(=O)c2cccc(NC(=O)c3ccco3)c2)c(OC)c1`: the inhibition is 75.7% (active).

As to `COc1cccc(C(=O)NNC(=O)c2cccc(F)c2)c1`, the inhibition is -14.2%.

As for `N#C/C(=C\C1=C(N2CCOCC2)C(=C\c2ccccc2)/CC1)C(=O)Nc1ccccc1F`, the inhibition was 83.9% (active).

`CCCCCCC(=O)Nc1nc(C)c(-c2csc(Nc3cccc(OC)c3)n2)s1`: the inhibition is 87.2% (active).

In the case of `CN(C(=O)c1cccc(NC(=O)Cc2ccc(NC(=O)C3CCCN(C(=O)C4CC4)C3)cc2)c1)C1CC1` (stereo not given), the inhibition is 70%.

In the case of `O=C(CCCCCCCC(=O)N1CCCCC1)N1CCCCC1`, the inhibition is -7.35%.
